From PubChem BioAssay (EPA / NIEHS)
Inconclusive results are not listed. Active and inactive are the calls of the source. How the source made its calls, unless noted: active means hit-call score of the fitted dose curve at least 0.9, where 1 is the maximum; inactive means score below 0.9.

Key:
[1] = molecular target: Paired box protein Pax-6 (Homo sapiens) (UniProt P26367); assay: ATG_Pax6_CIS: Attagene CIS-FACTORIAL HepG2 Assay for human Paired Box 6 (PAX6) (AID 2282956); conditions: HepG2 CIS-FACTORIAL PAX6 reporter transcription, RNA readout; actives raise or lower the signal
Sequence of Paired box protein Pax-6 (Homo sapiens) (P26367 whole entry, looked up): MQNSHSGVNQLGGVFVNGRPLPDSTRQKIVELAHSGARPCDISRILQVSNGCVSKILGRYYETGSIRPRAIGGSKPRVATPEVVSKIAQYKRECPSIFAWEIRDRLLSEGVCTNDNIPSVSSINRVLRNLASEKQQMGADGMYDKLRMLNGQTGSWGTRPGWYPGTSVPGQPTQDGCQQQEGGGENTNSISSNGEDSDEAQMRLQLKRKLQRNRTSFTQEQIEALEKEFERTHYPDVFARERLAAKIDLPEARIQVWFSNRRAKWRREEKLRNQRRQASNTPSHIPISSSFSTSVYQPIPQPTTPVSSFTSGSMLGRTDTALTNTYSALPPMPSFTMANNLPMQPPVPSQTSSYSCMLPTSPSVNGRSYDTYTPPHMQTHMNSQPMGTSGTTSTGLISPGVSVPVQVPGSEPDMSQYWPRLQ
Outline: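 Values derive from bidirectional curve fitting of reporter mRNA signal relative to DMSO. HepG2 cells bearing transfected cis-regulated MRTUs were exposed for 24 h; transcripts were read by RT-PCR and capillary electrophoresis.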

[2] = ATG_PPRE_CIS: Attagene CIS-FACTORIAL HepG2 Assay for human Peroxisome Proliferator-activated Response Element (PPRE) (AID 2282958); conditions: HepG2 PPRE cis-element reporter, Attagene transcription factor profiling; actives raise or lower the signal
Outline: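 Cells are first transfected transiently with the multiplexed reporter library, then dosed for 24 h. Total RNA is reverse-transcribed, amplified, fluorescently end-labeled and HpaI-cut before capillary electrophoresis; activity is fitted bidirectionally against DMSO controls.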

[3] = ATG_RORE_CIS: Attagene CIS-FACTORIAL HepG2 Assay for human RAR-related Orphan Receptor Element (RORE) (AID 2282959); conditions: HepG2 Attagene cis-factorial RORE reporter, mRNA; actives raise or lower the signal
Outline: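 Cells were HepG2 carrying transfected cis-regulated reporter constructs, dosed for 24 hours. Total RNA was reverse-transcribed and reporter cDNA amplified, fluorescently labeled and sized by capillary electrophoresis. Activity was fitted bidirectionally relative to DMSO.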

[4] = ATG_Sox_CIS: Attagene CIS-FACTORIAL HepG2 Assay for human SRY-box transcription factor (SOX) (AID 2282960); conditions: HepG2 Attagene cis-factorial SOX reporter, mRNA; actives raise or lower the signal
Outline: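 Transient MRTU transfection of HepG2; 24 h compound incubation; TriZol RNA, oligo(dT) RT, PCR, 6-FAM primer extension, HpaI cut, CE. Bidirectional fit, DMSO = baseline.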

[5] = molecular target: Transcription factor Sp1 (Homo sapiens) (UniProt P08047); assay: ATG_Sp1_CIS: Attagene CIS-FACTORIAL HepG2 Assay for human Specificity Protein 1 (Sp1) (AID 2282961); conditions: HepG2 Sp1 cis-reporter transcription, actives raise or lower the signal
Sequence of Transcription factor Sp1 (Homo sapiens) (P08047 whole entry, looked up): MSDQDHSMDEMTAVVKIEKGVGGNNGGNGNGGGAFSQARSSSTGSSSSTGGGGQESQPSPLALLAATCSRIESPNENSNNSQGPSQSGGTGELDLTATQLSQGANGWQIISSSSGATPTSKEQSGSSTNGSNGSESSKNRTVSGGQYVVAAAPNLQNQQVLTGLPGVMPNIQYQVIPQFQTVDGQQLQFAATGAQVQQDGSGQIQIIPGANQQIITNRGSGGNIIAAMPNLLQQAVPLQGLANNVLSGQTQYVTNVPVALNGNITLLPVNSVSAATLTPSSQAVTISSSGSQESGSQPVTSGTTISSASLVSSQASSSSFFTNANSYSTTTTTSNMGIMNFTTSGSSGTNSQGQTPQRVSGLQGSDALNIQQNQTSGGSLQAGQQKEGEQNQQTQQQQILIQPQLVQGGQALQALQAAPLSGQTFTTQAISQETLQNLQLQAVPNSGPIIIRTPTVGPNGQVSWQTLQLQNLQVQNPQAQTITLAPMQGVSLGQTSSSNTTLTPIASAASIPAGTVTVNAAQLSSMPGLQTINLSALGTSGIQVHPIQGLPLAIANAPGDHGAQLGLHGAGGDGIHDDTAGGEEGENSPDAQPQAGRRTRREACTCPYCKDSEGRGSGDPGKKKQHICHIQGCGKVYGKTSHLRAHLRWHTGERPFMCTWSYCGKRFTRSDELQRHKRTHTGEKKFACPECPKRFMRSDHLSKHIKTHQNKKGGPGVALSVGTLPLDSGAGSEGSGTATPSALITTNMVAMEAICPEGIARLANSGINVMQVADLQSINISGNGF
Outline: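 Endogenous Sp1 activity was gauged in human liver HepG2 cells bearing transfected reporter units under a cis-regulating promoter. After 24 h dosing, reporter mRNA was quantified by RT-PCR with capillary electrophoresis, and activity fitted bidirectionally versus DMSO.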

[6] = ATG_SREBP_CIS: Attagene CIS-FACTORIAL HepG2 Assay for human Sterol Regulatory Element Binding (SREBP) (AID 2282962); conditions: HepG2 Attagene cis-factorial SREBP reporter, mRNA; actives raise or lower the signal
Outline: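 Values derive from bidirectional curve fitting with DMSO as baseline. The underlying measurement is reporter mRNA from cis-element-regulated units in transiently transfected HepG2, quantified by RT-PCR and capillary electrophoresis after 24 h exposure.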

[7] = molecular target: Signal transducer and activator of transcription 3 (Homo sapiens) (UniProt P40763); assay: ATG_STAT3_CIS: Attagene CIS-FACTORIAL HepG2 Assay for human Signal Transducer and Activator of Transcription 3 (STAT3) (AID 2282963); conditions: HepG2, Attagene cis-factorial STAT3 reporter transcription; actives raise or lower the signal
Sequence of Signal transducer and activator of transcription 3 (Homo sapiens) (P40763 whole entry, looked up, the tested form may be a part): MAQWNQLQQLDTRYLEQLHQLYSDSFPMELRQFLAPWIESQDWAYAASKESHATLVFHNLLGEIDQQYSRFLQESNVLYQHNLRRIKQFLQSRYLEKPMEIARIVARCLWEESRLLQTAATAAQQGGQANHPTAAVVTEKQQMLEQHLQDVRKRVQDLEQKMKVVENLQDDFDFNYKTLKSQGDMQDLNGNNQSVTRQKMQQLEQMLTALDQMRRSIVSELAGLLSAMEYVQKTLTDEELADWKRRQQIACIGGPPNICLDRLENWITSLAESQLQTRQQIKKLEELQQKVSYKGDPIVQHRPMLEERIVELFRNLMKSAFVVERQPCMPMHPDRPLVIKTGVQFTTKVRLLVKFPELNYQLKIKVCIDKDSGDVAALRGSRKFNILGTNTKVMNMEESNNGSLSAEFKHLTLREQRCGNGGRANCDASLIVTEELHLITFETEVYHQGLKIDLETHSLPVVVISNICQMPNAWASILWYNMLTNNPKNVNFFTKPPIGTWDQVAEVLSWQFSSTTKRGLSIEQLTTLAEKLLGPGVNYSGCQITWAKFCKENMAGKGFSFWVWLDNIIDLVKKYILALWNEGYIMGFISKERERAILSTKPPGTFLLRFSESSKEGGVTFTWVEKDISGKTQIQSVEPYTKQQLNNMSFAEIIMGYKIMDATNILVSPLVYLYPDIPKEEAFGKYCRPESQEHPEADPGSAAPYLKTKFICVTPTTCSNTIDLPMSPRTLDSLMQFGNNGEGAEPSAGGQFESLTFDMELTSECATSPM
Outline: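 Readout: fluorescent reporter mRNA fragments resolved by capillary electrophoresis. Setup: HepG2 transfected with MRTUs reporting endogenous transcription-factor activity, dosed 24 h. Gain or loss of signal fitted bidirectionally against DMSO control.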

[8] = ATG_TA_CIS: Attagene CIS-FACTORIAL HepG2 Assay for human TA Basal Promoter (AID 2282964); conditions: HepG2 Attagene CIS-factorial TA basal promoter reporter; actives raise or lower the signal
Outline: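 Background-control readout: TA basal promoter reporter mRNA, fitted in both directions relative to DMSO. Measured by RT-PCR and capillary electrophoresis 24 hours after treating HepG2 human liver cells transiently carrying multiplexed cis-regulated reporter constructs.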

[9] = ATG_TCF_b_cat_CIS: Attagene CIS-FACTORIAL HepG2 Assay for human T-Cell-Factor with beta-catenin (TCF/b-cat) (AID 2282965); conditions: HepG2 TCF/beta-catenin cis-reporter transcription, actives raise or lower the signal
Outline: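 HepG2 cells transiently transfected with cis-promoter-driven multiplexed reporter units; reporter mRNA measured 24 h after dosing by RT-PCR, FAM labelling, HpaI digestion and capillary electrophoresis. Bidirectional fitting relative to DMSO baseline.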

[10] = ATG_TAL_CIS: Attagene CIS-FACTORIAL HepG2 Assay for human TAL Basal Promoter (AID 2282966); conditions: HepG2 Attagene cis-factorial TAL promoter reporter; actives raise or lower the signal;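 further: background control endpoint measuring basal TAL promoter reporter mRNA not a specific factor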
Outline: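 Background-control endpoint: basal TAL promoter reporter transcripts in transiently transfected HepG2, measured 24 h after dosing. Read-out by RT-PCR with fluorescent primer extension and capillary electrophoresis; gain or loss of signal fitted relative to DMSO.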

[11] = ATG_TGFb_CIS: Attagene CIS-FACTORIAL HepG2 Assay for human Transforming Growth Factor (TGF) (AID 2282967); conditions: HepG2 Attagene CIS TGFb reporter, mRNA transcription; actives raise or lower the signal
Outline: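 Endogenous TGFB1-linked transcription factor activity read as reporter mRNA via RT-PCR and capillary electrophoresis, 24 h after dosing transiently transfected HepG2 cells. Gain or loss of signal fitted relative to DMSO.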

[12] = molecular target: Estrogen receptor (Homo sapiens) (UniProt P03372); assay: ATG_ERa_TRANS: Attagene TRANS-FACTORIAL HepG2 Assay for human Estrogen Receptor alpha (ERa) (AID 2282970; active means hit-call score of the fitted dose curve at least 0.9, where 1 is the maximum); conditions: HepG2 Attagene TRANS ERa GAL4 reporter, mRNA
Sequence of Estrogen receptor (Homo sapiens) (P03372 whole entry, looked up, the tested form may be a part): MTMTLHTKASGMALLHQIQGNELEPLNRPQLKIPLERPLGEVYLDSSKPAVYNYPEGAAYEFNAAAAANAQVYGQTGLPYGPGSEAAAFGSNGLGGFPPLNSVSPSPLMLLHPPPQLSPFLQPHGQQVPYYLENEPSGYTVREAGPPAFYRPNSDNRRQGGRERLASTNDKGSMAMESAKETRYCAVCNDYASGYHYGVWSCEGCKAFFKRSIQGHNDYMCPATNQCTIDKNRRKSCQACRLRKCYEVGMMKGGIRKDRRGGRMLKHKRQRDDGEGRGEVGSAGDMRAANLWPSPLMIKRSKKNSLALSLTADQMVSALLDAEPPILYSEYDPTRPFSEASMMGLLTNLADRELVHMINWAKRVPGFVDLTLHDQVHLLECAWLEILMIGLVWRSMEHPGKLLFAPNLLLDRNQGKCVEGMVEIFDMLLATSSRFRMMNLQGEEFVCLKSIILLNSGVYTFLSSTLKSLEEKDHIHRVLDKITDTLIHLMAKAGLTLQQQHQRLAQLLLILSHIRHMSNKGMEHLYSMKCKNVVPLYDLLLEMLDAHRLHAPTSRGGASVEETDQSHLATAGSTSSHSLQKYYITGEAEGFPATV
Outline: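 Reporter transcripts were measured 24 h after dosing by RT-PCR with fluorescent primer extension and capillary electrophoresis. The system is transiently transfected HepG2 expressing exogenous NR-Gal4 chimeras driving GAL4-UAS reporters; DMSO is the baseline.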

[13] = molecular target: X-box-binding protein 1 (Homo sapiens) (UniProt P17861); assay: ATG_Xbp1_CIS: Attagene CIS-FACTORIAL HepG2 Assay for human X-box Binding Protein 1 (XBP1) (AID 2282972); conditions: HepG2 XBP1 cis-element reporter, Attagene multiplex; actives raise or lower the signal
Sequence of X-box-binding protein 1 (Homo sapiens) (P17861 whole entry, looked up): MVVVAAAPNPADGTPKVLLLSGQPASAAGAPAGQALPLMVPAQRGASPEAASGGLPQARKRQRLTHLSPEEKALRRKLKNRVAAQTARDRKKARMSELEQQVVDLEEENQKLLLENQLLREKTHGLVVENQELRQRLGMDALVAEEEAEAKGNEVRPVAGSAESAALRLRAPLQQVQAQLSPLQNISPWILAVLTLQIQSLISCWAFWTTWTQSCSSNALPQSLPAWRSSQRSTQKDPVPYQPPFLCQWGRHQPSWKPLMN
Outline: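 Human hepatoma HepG2, cis-element reporter system, 24 h treatment; mRNA quantified by RT-PCR/CE fluorescence; fit relative to DMSO.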

[14] = ATG_M_19_TRANS: Attagene TRANS-FACTORIAL HepG2 Assay for M19 Transcription Factor (Internal Marker) (AID 2282974; active means hit-call score of the fitted dose curve at least 0.9, where 1 is the maximum); conditions: HepG2 Attagene TRANS-FACTORIAL M19 internal marker reporter
Outline: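 Cells: human HepG2, transiently transfected with multiplexed reporter transcription units. Exposure: 24 h. Detection: RT-PCR of reporter mRNA with capillary electrophoresis. Analysis: gain-of-signal vs DMSO.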

[15] = ATG_PXRE_CIS: Attagene CIS-FACTORIAL HepG2 Assay for human Pregnane X Receptor Element (PXRE) (AID 2282957); conditions: HepG2 Attagene CIS-FACTORIAL PXRE reporter, mRNA; actives raise or lower the signal
Outline: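 Reporter transcripts under endogenous PXR-responsive cis-regulation quantified from total RNA of transfected HepG2 cells 24 h post-dosing, via RT-PCR with fluorescent primer extension and capillary electrophoresis. Gain or loss of signal fitted against DMSO baseline.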

[16] = ATG_VDRE_CIS: Attagene CIS-FACTORIAL HepG2 Assay for human Vitamin D Receptor Element (VDRE) (AID 2282968); conditions: HepG2 VDRE cis-reporter transcription, actives raise or lower the signal
Outline: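 Transient MRTU transfection of HepG2, 24 h compound exposure. Readout: reporter transcripts via RT-PCR and capillary electrophoresis, fluorescence. Bidirectional fit vs DMSO.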

[17] = molecular target: Steroid hormone receptor ERR1 (Homo sapiens) (UniProt P11474); assay: ATG_ERRa_TRANS: Attagene TRANS-FACTORIAL HepG2 Assay for human Estrogen-Related Receptor alpha (ERRa) (AID 2282971; active means hit-call score of the fitted dose curve at least 0.9, where 1 is the maximum); conditions: HepG2 Attagene TRANS reporter, ERRa transactivation
Sequence of Steroid hormone receptor ERR1 (Homo sapiens) (P11474 whole entry, looked up, the tested form may be a part): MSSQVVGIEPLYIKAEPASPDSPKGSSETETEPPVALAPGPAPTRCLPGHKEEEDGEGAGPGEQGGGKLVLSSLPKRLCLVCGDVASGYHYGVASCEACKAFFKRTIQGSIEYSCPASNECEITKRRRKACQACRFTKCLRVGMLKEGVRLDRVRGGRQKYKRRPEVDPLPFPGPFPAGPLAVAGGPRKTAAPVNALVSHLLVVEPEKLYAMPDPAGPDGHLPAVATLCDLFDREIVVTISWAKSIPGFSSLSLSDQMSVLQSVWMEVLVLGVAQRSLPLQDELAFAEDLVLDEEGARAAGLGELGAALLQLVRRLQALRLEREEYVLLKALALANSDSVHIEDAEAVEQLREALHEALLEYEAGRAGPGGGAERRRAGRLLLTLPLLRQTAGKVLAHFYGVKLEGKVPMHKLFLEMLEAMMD
Outline: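 Reporter transcripts from ERRa-Gal4 chimera activity measured in transiently transfected human HepG2 cells 24 hours after dosing, using RT-PCR with 6-FAM primer extension, HpaI digestion and capillary electrophoresis; DMSO is baseline.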

[18] = ATG_GAL4_TRANS: Attagene TRANS-FACTORIAL HepG2 Assay for GAL4 (Internal Marker) (AID 2282976; active means hit-call score of the fitted dose curve at least 0.9, where 1 is the maximum); conditions: HepG2 Attagene TRANS GAL4 internal marker reporter
Outline: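 In transfected human HepG2 liver cells dosed 24 h, GAL4 reporter mRNA serves as a baseline marker. Detection by RT-PCR with fluorescent capillary electrophoresis, activity fitted upward relative to DMSO.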

[19] = molecular target: Nuclear receptor subfamily 1 group I member 3 (Homo sapiens) (UniProt Q14994); assay: ATG_CAR_TRANS: Attagene TRANS-FACTORIAL HepG2 Assay for human Constitutive Androstane Receptor (CAR) (AID 2282969; active means hit-call score of the fitted dose curve at least 0.9, where 1 is the maximum;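 further: activators raise reporter mRNA above DMSO so AC50 marks induction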); conditions: HepG2 Attagene TRANS-FACTORIAL CAR reporter
Sequence of Nuclear receptor subfamily 1 group I member 3 (Homo sapiens) (Q14994 whole entry, looked up, the tested form may be a part): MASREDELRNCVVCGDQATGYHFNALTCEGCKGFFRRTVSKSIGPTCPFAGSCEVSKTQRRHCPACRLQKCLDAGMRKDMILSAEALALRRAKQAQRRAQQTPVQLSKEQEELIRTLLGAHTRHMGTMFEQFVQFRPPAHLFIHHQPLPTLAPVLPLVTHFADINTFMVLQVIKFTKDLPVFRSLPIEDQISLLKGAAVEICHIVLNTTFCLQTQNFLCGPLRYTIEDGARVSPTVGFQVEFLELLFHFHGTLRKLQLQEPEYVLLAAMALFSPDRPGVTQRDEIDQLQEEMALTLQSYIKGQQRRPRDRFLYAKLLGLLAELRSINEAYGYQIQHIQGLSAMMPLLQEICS
Outline: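 Transiently transfected HepG2, multiplex TRANS reporters (CAR-Gal4 chimera driving GAL4-UAS reporter). 24 h dosing. Readout: reporter transcript by RT-PCR + capillary electrophoresis, fluorescence intensity; positive direction vs DMSO.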

Measured: AC50

CCCCC/C=C\C/C=C\CCCCCCCC(=O)O
active: [1] 133 µM | [2] 35.1 µM | [3] 39.6 µM | [8] 100 µM | [10] 100 µM | [13] 147 µM
not listed: [15] | [16] | [17] | [18] | [19]
inactive: all other assays above

CC(=O)CC(=O)Nc1ccccc1C
not listed: [2] | [3] | [7] | [12] | [14] | [18] | [19]
inactive: all other assays above

O=C(OCCc1ccccc1)c1ccccc1
not listed: [1] | [4] | [7] | [14] | [17] | [18] | [19]
inactive: all other assays above

CCOc1ccc(NC(N)=O)cc1
not listed: [2] | [3] | [14] | [15] | [17] | [19]
inactive: all other assays above

Clc1cccnc1
active: [15] 27 µM
not listed: [1] | [11] | [12] | [14] | [17] | [19]
inactive: all other assays above

O=C(O)/C=C/c1ccccc1
not listed: [1] | [12] | [14] | [17] | [19]
inactive: all other assays above

CCC[Si](OC)(OC)OC
active: [15] 129 µM
not listed: [2] | [9] | [12] | [18] | [19]
inactive: all other assays above

[Cl][Eu]([Cl])[Cl]
active: [12] 36.6 µM
inactive: [15] | [4] | [5] | [6] | [7] | [8] | [10] | [16] | [13]

c1ccc(-c2nc3ccccc3[nH]2)cc1
active: [15] 27.4 µM
not listed: [1] | [3] | [9] | [14] | [17] | [19]
inactive: all other assays above

N#Cc1ccc(C2CCCc3cncn32)cc1 (centres undefined)
active: [12] 25.8 µM
not listed: [8] | [15] | [17] | [19]
inactive: all other assays above

Cc1ccc(S(=O)(=O)N=C=O)cc1
not listed: [1] | [7] | [14] | [15] | [19]
inactive: all other assays above

O=C1CCCCC1C1CCCCC1 (centres undefined)
active: [15] 27.3 µM
not listed: [1] | [7] | [17] | [19]
inactive: all other assays above

CCN1CN(CC)CN(CC)C1
active: [4] 138 µM | [5] 163 µM | [9] 132 µM | [13] 162 µM
not listed: [15] | [16] | [17] | [18] | [19]
inactive: all other assays above

CCCCCCCCCCCCc1ccc(O)cc1
active: [12] 0.0847 µM
not listed: [1] | [15] | [17] | [19]
inactive: all other assays above

CC1=CP(=O)(c2ccccc2)CC1 (centres undefined)
not listed: [1] | [11] | [12] | [15] | [16] | [18] | [19]
inactive: all other assays above

CC1OC(=O)C(C)OC1=O (centres undefined)
not listed: [1] | [3] | [14] | [17] | [19]
inactive: all other assays above

CCCCC(C=O)CC (centres undefined)
not listed: [1] | [8] | [11] | [12] | [17]
inactive: all other assays above

O=C(O[C@@H]1Cc2c(O)cc(O)cc2O[C@@H]1c1cc(O)c(O)c(O)c1)c1cc(O)c(O)c(O)c1
active: [9] 36 µM
not listed: [2] | [3] | [11] | [14] | [17] | [19]
inactive: all other assays above

C=CCNCC=C
inactive: [1] | [4] | [5] | [6] | [7] | [10] | [11] | [16] | [13] | [14]

O=C(Nc1ccccc1)c1cc(Cl)ccc1O
inactive: [1] | [4] | [7] | [8] | [9] | [10] | [12]
active: [3] 15.5 µM | [5] 3.65 µM | [6] 5.55 µM | [11] 52.5 µM | [16] 6.51 µM | [13] 4.18 µM
